Test results published in PubChem BioAssay AID1159580 (chemical genetic matrix, 2015).
Values joined by “and” are separate entries in the source; they are usually repeats but may differ in a detail not shown here. Equal values may be shown once. In all, about 5,500 compounds went through this assay and about 2,000 (36%) were called active. Not shown: some 18% with an inconclusive outcome. No stated cut-off is given here; in the data, active means normalized growth mostly below about 0.91 (no sharp cut-off); inconclusive means no clear call, values can overlap the other calls; inactive means mostly above about 0.92. The list shows a part of the results.

Assay: chemical genetic growth profiling, strain panel (AID 1159580);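 further: tested at 20 µM; growth read once vehicle control cultures reached saturation at 30 °C; 1 = growth at the plate median or of vehicle wells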
Details: S. cerevisiae deletion strains, growth OD

Measured: normalized growth

O=C(/C=C/c1ccccc1)c1ccc(O)cc1
active: locus YAL013W, strain DEP1, stronger effect = lower value 0.736 | locus YAL021C, strain ccr4, stronger effect = lower value 0.633 | locus YAL026C, strain drs2, stronger effect = lower value 0.192 | locus YAL030W, strain snc1, stronger effect = lower value 0.247 | locus YBL061C, strain skt5, stronger effect = lower value 0.263 | locus YBR009C, strain hhf1, stronger effect = lower value 0.0771 | locus YBR023C, strain chs3, stronger effect = lower value 0.399 | locus YBR171W, strain sec66, stronger effect = lower value 0.112 | locus YBR229C, strain ROT2, stronger effect = lower value 0.887 | locus YBR231C, strain swc5, stronger effect = lower value 0.315 | locus YBR279W, strain paf1, stronger effect = lower value 0.494 | locus YCL011C, strain gbp2, stronger effect = lower value 0.1 | locus YCL016C, strain dcc1, stronger effect = lower value 0.2 | locus YCL029C, strain bik1, stronger effect = lower value 0.831 | locus YCL061C, strain MRC1, stronger effect = lower value 0.102 | locus YCL069W, strain vba3, stronger effect = lower value 0.218 | locus YCR088W, strain abp1, stronger effect = lower value 0.157 | locus YDL005C, strain med2, stronger effect = lower value 0.64 | locus YDL035C, strain GPR1, stronger effect = lower value 0.723 | locus YDL040C, strain nat1, stronger effect = lower value 0.706 | locus YDL074C, strain BRE1, stronger effect = lower value 0.593 | locus YDL101C, strain DUN1, stronger effect = lower value 0.618 | locus YDL134C, strain PPH21, stronger effect = lower value 0.661 | locus YDL185W, strain tfp1, stronger effect = lower value 0.817 | locus YDL192W, strain arf1, stronger effect = lower value 0.726 | locus YDR001C, strain nth1, stronger effect = lower value 0.316 | locus YDR069C, strain doa4, stronger effect = lower value 0.742 | locus YDR101C, strain arx1, stronger effect = lower value 0.88 | locus YDR137W, strain rgp1, stronger effect = lower value 0.198 | locus YDR150W, strain NUM1, stronger effect = lower value 0.87 | locus YDR159W, strain sac3, stronger effect = lower value 0.26 | locus YDR162C, strain NBP2, stronger effect = lower value 0.182 | locus YDR195W, strain ref2 0.22 | locus YDR297W, strain sur2, stronger effect = lower value 0.19 | locus YDR318W, strain mcm21, stronger effect = lower value 0.788 | locus YDR334W, strain swr1, stronger effect = lower value 0.185 | locus YDR335W, strain msn5, stronger effect = lower value 0.16 | locus YDR388W, stronger effect = lower value 0.863 | locus YDR392W, strain spt3, stronger effect = lower value 0.0785 | locus YDR502C, strain sam2, stronger effect = lower value 0.758 | locus YEL003W, strain gim4, stronger effect = lower value 0.0639 | locus YEL037C, strain rad23, stronger effect = lower value 0.602 | locus YEL061C, strain CIN8 (second series), stronger effect = lower value 0.0689 | locus YEL061C, strain CIN8, stronger effect = lower value 0.506 | locus YER015W, strain faa2, stronger effect = lower value 0.264 | locus YER016W, strain bim1, stronger effect = lower value 0.176 | locus YER110C, stronger effect = lower value 0.89 | locus YER111C, strain swi4, stronger effect = lower value 0.124 | locus YER155C, strain BEM2 (second series), stronger effect = lower value 0.093 | locus YER155C, strain BEM2, stronger effect = lower value 0.568 | locus YER167W, strain BCK2, stronger effect = lower value 0.74 | locus YFR010W, strain ubp6, stronger effect = lower value 0.648 | locus YGL086W, strain mad1, stronger effect = lower value 0.733 | locus YGL167C, strain pmr1, stronger effect = lower value 0.83 | locus YGL173C, strain kem1, stronger effect = lower value 0.403 | locus YGL227W, strain vid30, stronger effect = lower value 0.0651 | locus YGL240W, strain doc1, stronger effect = lower value 0.358 | locus YGL248W, strain PDE1, stronger effect = lower value 0.716 | locus YGL253W, strain hxk2, stronger effect = lower value 0.177 | locus YGR078C, strain PAC10, stronger effect = lower value 0.429 | locus YGR135W, strain pre9, stronger effect = lower value 0.771 | locus YGR229C, strain SMI1, stronger effect = lower value 0.253 | locus YGR252W, strain gcn5, stronger effect = lower value 0.648 | locus YHR013C, strain ard1, stronger effect = lower value 0.353 | locus YHR027C, strain rpn1, stronger effect = lower value 0.51 | locus YHR079C, strain IRE1 (second series), stronger effect = lower value 0.494 | locus YHR079C, strain IRE1, stronger effect = lower value 0.788 | locus YHR129C, strain ARP1, stronger effect = lower value 0.635 | locus YHR142W, strain chs7, stronger effect = lower value 0.113 | locus YHR200W, strain rpn10, stronger effect = lower value 0.898 | locus YIL066C, strain RNR3, stronger effect = lower value 0.515 | locus YIL125W, strain kgd1, stronger effect = lower value 0.931 | locus YIR030C, strain dcg1, stronger effect = lower value 0.853 | locus YJL092W, strain hpr5, stronger effect = lower value 0.299 | locus YJL095W, strain BCK1 (second series), stronger effect = lower value 0.0714 | locus YJL115W, strain asf1, stronger effect = lower value 0.444 | locus YJL129C, strain trk1, stronger effect = lower value 0.209 | locus YJL154C, strain vps35, stronger effect = lower value 0.678 | locus YJL164C, strain tpk1, stronger effect = lower value 0.162 | locus YJL166W, strain qcr8, stronger effect = lower value 0.0857 | locus YJL168C, strain set2, stronger effect = lower value 0.913 | locus YJL187C, strain SWE1 (second series), stronger effect = lower value 0.697 | locus YJR043C, strain POL32, stronger effect = lower value 0.597
0.205 (active) and 0.945 (inactive): locus YJL095W, strain BCK1, stronger effect = lower value
0.38 (active) and 0.945 (inactive): locus YHR030C, strain SLT2, stronger effect = lower value
inactive: locus YBR021W, strain FUR4, stronger effect = lower value 0.891 | locus YGL078C, strain dbp3, stronger effect = lower value 0.926 | locus YHR094C, strain hxt1, stronger effect = lower value 0.944 | locus YIL073C, strain SPO22, stronger effect = lower value 0.7 | locus YJL134W, strain LCB3, stronger effect = lower value 0.93 | locus YJR066W, strain TOR1, stronger effect = lower value 0.883
